Results reported in PubChem BioAssay AID1159580 (chemical genetic matrix, 2015).
The campaign covered roughly 5,500 compounds. About 2,000 (36%) were called active. Not shown: some 18% with an inconclusive outcome. The list shows a part of the results. Values without a mark were called inactive. Rule as the data show it: active = normalized growth mostly below about 0.91 (no sharp cut-off); inconclusive = no clear call, values can overlap the other calls; inactive = mostly above about 0.92.

Assay: chemical genetic growth profiling, strain panel (AID 1159580);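 also: tested at 20 µM; growth read once vehicle control cultures reached saturation at 30 °C; 1 = growth at the plate median or of vehicle wells; lower values mean less growth of the strain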
Details: growth OD
[1] = S. cerevisiae deletion strains, locus YDL101C, strain DUN1, stronger effect = lower value
[2] = S. cerevisiae deletion strains, locus YHR030C, strain SLT2, stronger effect = lower value

N/C(=N/OC(=O)c1ccccc1Cl)c1cccc(CS(=O)(=O)c2ccc(Cl)cc2)c1
normalized growth (S. cerevisiae deletion strains, locus YAR019C, strain CDC15, stronger effect = lower value): 0.993
normalized growth (S. cerevisiae deletion strains, locus YBL105C, strain PKC1, stronger effect = lower value): 0.975
normalized growth (S. cerevisiae deletion strains, locus YBR135W, strain CKS1, stronger effect = lower value): 0.981
normalized growth (S. cerevisiae deletion strains, locus YBR136W, strain MEC1, stronger effect = lower value): 0.986
normalized growth (S. cerevisiae deletion strains, locus YBR160W, strain CDC28, stronger effect = lower value): 0.981
normalized growth (S. cerevisiae deletion strains, locus YDL017W, strain CDC7, stronger effect = lower value): 0.984
normalized growth (S. cerevisiae deletion strains, locus YDL028C, strain MPS1, stronger effect = lower value): 0.991
normalized growth [1]: 0.982
normalized growth (S. cerevisiae deletion strains, locus YDL108W, strain KIN28, stronger effect = lower value): 0.986
normalized growth (S. cerevisiae deletion strains, locus YDL132W, strain cdc53, stronger effect = lower value): 0.984
normalized growth (S. cerevisiae deletion strains, locus YDL214C, strain PRR2, stronger effect = lower value): 1.04
normalized growth (S. cerevisiae deletion strains, locus YDR052C, strain DBF4, stronger effect = lower value): 0.981
normalized growth (S. cerevisiae deletion strains, locus YDR054C, strain cdc34, stronger effect = lower value): 0.984
normalized growth (S. cerevisiae deletion strains, locus YDR226W, strain ADK1, stronger effect = lower value): 0.981
normalized growth (S. cerevisiae deletion strains, locus YDR477W, strain SNF1, stronger effect = lower value): 0.997
normalized growth (S. cerevisiae deletion strains, locus YER123W, strain YCK3, stronger effect = lower value): 0.995
normalized growth (S. cerevisiae deletion strains, locus YER133W, strain GLC7, stronger effect = lower value): 1
normalized growth (S. cerevisiae deletion strains, locus YFL009W, strain cdc4, stronger effect = lower value): 0.98
normalized growth (S. cerevisiae deletion strains, locus YFL029C, strain CAK1, stronger effect = lower value): 0.985
normalized growth (S. cerevisiae deletion strains, locus YFR003C, strain YPI1, stronger effect = lower value): 0.977
normalized growth (S. cerevisiae deletion strains, locus YFR019W, strain FAB1, stronger effect = lower value): 1.01
normalized growth (S. cerevisiae deletion strains, locus YFR028C, strain CDC14, stronger effect = lower value): 0.99
normalized growth (S. cerevisiae deletion strains, locus YGR040W, strain KSS1, stronger effect = lower value): 1
normalized growth (S. cerevisiae deletion strains, locus YGR052W, strain FMP48, stronger effect = lower value): 1.02
normalized growth (S. cerevisiae deletion strains, locus YGR092W, strain DBF2, stronger effect = lower value): 0.974
normalized growth [2]: 1.12
normalized growth (S. cerevisiae deletion strains, locus YHR079C, strain IRE1, stronger effect = lower value): 1.09
normalized growth (S. cerevisiae deletion strains, locus YHR082C, strain KSP1, stronger effect = lower value): 1.13
normalized growth (S. cerevisiae deletion strains, locus YHR205W, strain SCH9, stronger effect = lower value): 0.984
normalized growth (S. cerevisiae deletion strains, locus YIL147C, strain SLN1, stronger effect = lower value): 0.988
normalized growth (S. cerevisiae deletion strains, locus YJL095W, strain BCK1, stronger effect = lower value): 0.973
normalized growth (S. cerevisiae deletion strains, locus YJL128C, strain PBS2, stronger effect = lower value): 0.985
normalized growth (S. cerevisiae deletion strains, locus YJL157C, strain FAR1, stronger effect = lower value): 1.01
normalized growth (S. cerevisiae deletion strains, locus YJR016C, strain ILV3, stronger effect = lower value): 0.999
normalized growth (S. cerevisiae deletion strains, locus YJR066W, strain TOR1 (second series), stronger effect = lower value): 0.982
normalized growth (S. cerevisiae deletion strains, locus YJR066W, strain TOR1, stronger effect = lower value): 1.07
normalized growth (S. cerevisiae deletion strains, locus YKL048C, strain ELM1, stronger effect = lower value): 0.996
normalized growth (S. cerevisiae deletion strains, locus YKL067W, strain YNK1, stronger effect = lower value): 1.01
normalized growth (S. cerevisiae deletion strains, locus YKL101W, strain HSL1, stronger effect = lower value): 1.01
normalized growth (S. cerevisiae deletion strains, locus YKL193C, strain SDS22, stronger effect = lower value): 0.983
normalized growth (S. cerevisiae deletion strains, locus YKL203C, strain TOR2, stronger effect = lower value): 1.07
normalized growth (S. cerevisiae deletion strains, locus YLR113W, strain HOG1, stronger effect = lower value): 0.996
normalized growth (S. cerevisiae deletion strains, locus YLR133W, strain CKI1, stronger effect = lower value): 1.02
normalized growth (S. cerevisiae deletion strains, locus YLR403W, strain SFP1, stronger effect = lower value): 0.987
normalized growth (S. cerevisiae deletion strains, locus YML070W, strain DAK1, stronger effect = lower value): 1.02
normalized growth (S. cerevisiae deletion strains, locus YMR001C, strain CDC5, stronger effect = lower value): 0.986
normalized growth (S. cerevisiae deletion strains, locus YMR205C, strain PFK2 (second series), stronger effect = lower value): 1
normalized growth (S. cerevisiae deletion strains, locus YMR277W, strain FCP1, stronger effect = lower value): 0.99
normalized growth (S. cerevisiae deletion strains, locus YNL006W, strain LST8, stronger effect = lower value): 0.994
normalized growth (S. cerevisiae deletion strains, locus YNL020C, strain ARK1, stronger effect = lower value): 1.02
normalized growth (S. cerevisiae deletion strains, locus YNL161W, strain CBK1, stronger effect = lower value): 0.988
normalized growth (S. cerevisiae deletion strains, locus YNL183C, strain NPR1, stronger effect = lower value): 1.04
normalized growth (S. cerevisiae deletion strains, locus YNL207W, strain RIO2, stronger effect = lower value): 0.98
normalized growth (S. cerevisiae deletion strains, locus YNL222W, strain SSU72, stronger effect = lower value): 0.981
normalized growth (S. cerevisiae deletion strains, locus YNL307C, strain MCK1 (second series), stronger effect = lower value): 0.968
normalized growth (S. cerevisiae deletion strains, locus YOL078W, strain AVO1, stronger effect = lower value): 0.986
normalized growth (S. cerevisiae deletion strains, locus YOL136C, strain PFK27, stronger effect = lower value): 1.03
normalized growth (S. cerevisiae deletion strains, locus YOR061W, strain CKA2, stronger effect = lower value): 1.01
normalized growth (S. cerevisiae deletion strains, locus YOR119C, strain RIO1, stronger effect = lower value): 1.08
normalized growth (S. cerevisiae deletion strains, locus YOR231W, strain MKK1, stronger effect = lower value): 1.01
normalized growth (S. cerevisiae deletion strains, locus YOR329C, strain SCD5, stronger effect = lower value): 0.994
normalized growth (S. cerevisiae deletion strains, locus YPL031C, strain PHO85, stronger effect = lower value): 1.01
normalized growth (S. cerevisiae deletion strains, locus YPL153C, strain RAD53, stronger effect = lower value): 0.994
normalized growth (S. cerevisiae deletion strains, locus YPL204W, strain HRR25, stronger effect = lower value): 1
normalized growth (S. cerevisiae deletion strains, locus YPL209C, strain IPL1, stronger effect = lower value): 0.981
normalized growth (S. cerevisiae deletion strains, locus YPL256C, strain CLN2, stronger effect = lower value): 1.2 [resistant] (active)
normalized growth (S. cerevisiae deletion strains, locus YPR025C, strain CCL1, stronger effect = lower value): 0.988
normalized growth (S. cerevisiae deletion strains, locus YPR106W, strain ISR1, stronger effect = lower value): 1
normalized growth (S. cerevisiae deletion strains, locus YPR111W, strain DBF20, stronger effect = lower value): 0.988
normalized growth (S. cerevisiae deletion strains, strain NNK1, stronger effect = lower value): 0.99
normalized growth (S. cerevisiae deletion strains, strain TSCII, stronger effect = lower value): 0.988

NC(=S)c1ccc2nonc2c1
normalized growth (S. cerevisiae deletion strains, locus YAL013W, strain DEP1, stronger effect = lower value): 0.999
normalized growth (S. cerevisiae deletion strains, locus YBR229C, strain ROT2, stronger effect = lower value): 1
normalized growth [1]: 0.984
normalized growth (S. cerevisiae deletion strains, locus YDL134C, strain PPH21, stronger effect = lower value): 0.986
normalized growth (S. cerevisiae deletion strains, locus YDR150W, strain NUM1, stronger effect = lower value): 0.927
normalized growth (S. cerevisiae deletion strains, locus YEL061C, strain CIN8, stronger effect = lower value): 1
normalized growth (S. cerevisiae deletion strains, locus YGR078C, strain PAC10, stronger effect = lower value): 1
normalized growth (S. cerevisiae deletion strains, locus YGR229C, strain SMI1, stronger effect = lower value): 0.994
normalized growth [2]: 0.991
normalized growth (S. cerevisiae deletion strains, locus YHR087W, strain rtc3, stronger effect = lower value): 0.996
normalized growth (S. cerevisiae deletion strains, locus YJR043C, strain POL32, stronger effect = lower value): 1.02
normalized growth (S. cerevisiae deletion strains, locus YJR075W, strain HOC1, stronger effect = lower value): 1.01
normalized growth (S. cerevisiae deletion strains, locus YLR039C, strain RIC1, stronger effect = lower value): 1.04
normalized growth (S. cerevisiae deletion strains, locus YLR058C, strain SHM2 (second series), stronger effect = lower value): 1
normalized growth (S. cerevisiae deletion strains, locus YLR085C, strain ARP6, stronger effect = lower value): 0.945
normalized growth (S. cerevisiae deletion strains, locus YLR262C, strain YPT6, stronger effect = lower value): 1.02
normalized growth (S. cerevisiae deletion strains, locus YML094W, strain GIM5, stronger effect = lower value): 0.982
normalized growth (S. cerevisiae deletion strains, locus YMR219W, strain ESC1, stronger effect = lower value): 0.992
normalized growth (S. cerevisiae deletion strains, locus YMR263W, strain SAP30, stronger effect = lower value): 1.03
normalized growth (S. cerevisiae deletion strains, locus YMR307W, strain GAS1, stronger effect = lower value): 1.03
normalized growth (S. cerevisiae deletion strains, locus YNL153C, strain GIM3, stronger effect = lower value): 1.01
normalized growth (S. cerevisiae deletion strains, locus YNL298W, strain CLA4 (second series), stronger effect = lower value): 1.02
normalized growth (S. cerevisiae deletion strains, locus YNL322C, strain KRE1, stronger effect = lower value): 0.996
normalized growth (S. cerevisiae deletion strains, locus YNR030W, strain Alg12, stronger effect = lower value): 0.988
normalized growth (S. cerevisiae deletion strains, locus YOL006C, strain TOP1, stronger effect = lower value): 0.976
normalized growth (S. cerevisiae deletion strains, locus YPL055C, strain LGE1, stronger effect = lower value): 1.09
normalized growth (S. cerevisiae deletion strains, locus YPL241C, strain CIN2, stronger effect = lower value): 0.963
normalized growth (S. cerevisiae deletion strains, locus YPR135W, strain CTF4, stronger effect = lower value): 1.13
normalized growth (S. cerevisiae strains, strain wild type, stronger effect = lower value): 0.994
